# Among all 52,000 compounds or so, about 1,700 (3.3%) were called active. The full list was thinned out, with actives kept by preference. A number with no mark means an inactive call. Rule as the data show it: active = survival mostly below about 52% (no sharp cut-off); inactive = mostly above about 56%.
# Tested on: Wild type
# Experiment: growth inhibition of S. aureus wild type versus tarO mutant, primary screen, teichoic acid synthesis inhibitors, RN4220, OD600 (AID 463173)
# Conditions: S. aureus RN4220 wild type/DeltatarO growth, OD600, 18 h, active compounds read low, screened at 18.75 µg/mL (by protocol)
row,Compound,survival
1,O=C(NCc1ccco1)c1ccc(COCC(F)(F)C(F)F)cc1,98%
2,CCCCCSc1nc2sc3c(c2c(=O)n1-c1ccccc1)CCN(C(C)=O)C3,58%
3,O=C(NCC1CCN(Cc2cccc(Cl)c2)CC1)Nc1cc(Cl)ccc1Cl,-1% (active)
4,CCOC(=O)c1c(C)oc2c1c(O)c(N=O)c1ccccc12,7% (active)
5,CCc1ccccc1NC(=O)Cn1c(=O)ccc2cc(S(=O)(=O)N3CCCC3)ccc21,64%
6,Cc1ccc(Cn2c(=O)n(CCc3ccccc3)c(=O)c3c(C)c(C)sc32)cc1,22% (active)
7,COc1ccc(NC(=O)CSc2ncc3c(n2)-c2cc(Cl)ccc2N(Cc2ccccc2F)S3(=O)=O)cc1,65%
8,Cc1ccc(S(=O)(=O)C(CNC(=O)c2ccc(F)c(F)c2)c2ccco2)cc1 (stereo not drawn),-6% (active)
9,CCCCNC(=O)c1c(C)oc2ncn(CC(C)C)c(=O)c12,1% (active)
10,COc1ccc(N2CCN(c3oc(/C=C/c4ccc(F)cc4)nc3C#N)CC2)cc1,84%
11,CCN(CC)C(=O)c1ccc(Nc2nnc(-c3ccc(C)c(S(=O)(=O)NC)c3)c3ccccc23)cc1,79%
12,CCc1ccc(S(=O)(=O)Nc2cc3c(cc2C)n(C)c(=O)c(=O)n3C)cc1,57%
13,Cc1ccc(NC(=O)Cn2c(=O)n(Cc3nc(-c4ccccc4)no3)c(=O)c3cc4c(cc32)OCO4)cc1F,89%
14,CCc1ccc(-c2nn(CC(=O)NC3CCCCC3)c3c2cnc2ccc(F)cc23)cc1,68%
15,Cc1[nH]c(=O)[nH]c(=O)c1CSCC(=O)O,108%
16,O=C(CN1C(=O)COc2ccc(S(=O)(=O)N3CCOCC3)cc21)NCc1ccc(Cl)cc1,78%
17,CCOC(=O)/C(C#N)=N\Nc1ccccc1OC,105%
18,Cc1nc2nc(NC(=O)c3ccc(Cl)cc3)[nH]n2c(=O)c1Cc1ccccc1,93%
19,CCCCN1C(=O)C(O)(CC(=O)c2ccc(C)cc2C)c2cc(Br)ccc21 (stereo not drawn),1% (active)
20,Cc1ccc(-c2nn(CC(=O)NC3CCCCC3)c3c2cnc2ccc(F)cc23)cc1C,-3% (active)

row,Compound,survival
1,COC(=O)c1c(NC(=O)c2c(OC)cccc2OC)sc2c1CCCC2,3% (active)
2,Cc1ccc(-c2nc3ccccn3c2Nc2ccc3c(c2)OCO3)o1,48%
3,COc1cccc(-n2ccnc2SCC(=O)Nc2c(C)cc(C)cc2C)c1,113%
4,O=C(CSc1c2c(nc3cc(Cl)ccc13)CCCC2)N1CCN(c2ccccc2)CC1,44%
5,Cc1cccc(-c2nc3scc(CCNC(=O)c4ccc(Br)o4)n3n2)c1,74%
6,CC(C)(C)Sc1ccc(SC#N)s1,23% (active)
7,COc1ccc(-c2cc(C(=O)Oc3ccc(C)cc3)c3ccccc3n2)cc1,4% (active)
8,Cc1csc2nc(COC(=O)c3ccccc3NC(=O)c3ccc(C(C)(C)C)cc3)cc(=O)n12,55%
9,CCc1ccc(Sc2cc(C(=O)NCCCN3CCCC(C)C3)c3ccccc3n2)cc1 (stereo not drawn),71%
10,COc1cc(NC(=O)C(CC(C)C)NS(=O)(=O)c2ccc3c(c2)oc(=O)n3C)c(C(=O)O)cc1OC (stereo not drawn),124%
11,Cc1ccc(C)c(N2CCN(c3nc4ccccc4c4nc(-c5cccnc5)nn34)CC2)c1,82%
12,COc1ccc(OC)c(CNC(=O)c2ccc3c(c2)c(C)c(C)n3Cc2ccc(Cl)cc2)c1,82%
13,O=C(c1ccccc1)C(C(=O)N1CCCCC1)n1ccccc1=O (stereo not drawn),113%
14,COc1ccc(-n2c(SCC(=O)c3ccccc3)nc3c([nH]c4ccccc43)c2=O)cc1,88%
15,COc1ccc(Cl)cc1NC(=O)NCCn1c(=O)oc2ccc(C)cc21,62%
16,O=C1C2=C(Nc3ncnn3C2c2ccccc2)c2ccccc21 (stereo not drawn),114%
17,COc1ccc(NC(=O)CSc2nc(-c3ccccc3)nc3cc(=O)[nH]n23)cc1,73%
18,CCc1ccccc1NC(=O)N1CCC(CN2CCc3ccccc3C2)CC1,60%
19,COC(=O)c1ccc([C@H]2Nc3ccc(S(=O)(=O)Nc4ccc(F)cc4)cc3[C@H]3C=CC[C@H]32)cc1,69%
20,Cc1nc2c(-c3ccc(F)cc3)c(C)nn2c(C)c1CCC(=O)NCc1ccc(Cl)cc1,91%

row,Compound,survival
1,O=C(NCCSCc1c(F)cccc1Cl)C1CCN(S(=O)(=O)Cc2ccccc2)CC1,87%
2,CCOC(=O)c1cnc2c(CC)cccc2c1NCCO,116%
3,CCCCN1C(=O)CN(C2CCCCCC2)C(=O)C1c1ccc(OCCC)c(OC)c1 (stereo not drawn),87%
4,CC(C(=O)N1CCCCC1)N1CCC(N2CCCCC2)CC1 (stereo not drawn),93%
5,CCOc1cc(CNC(=O)CSc2n[nH]c(-c3ccccc3)n2)cc(OCC)c1OCC,131%
6,CN(Cc1ccccc1)C(=O)COc1ccc(S(=O)(=O)N2CCCC2)cc1,121%
7,CCCCC1CCC(C(=O)N2CC(=O)Nc3ccc(F)cc3C2c2ccc(F)cc2)CC1 (stereo not drawn),77%
8,CCc1ccc(C2C(C(=O)Nc3ccccc3C)=C(C)Nc3nc(SCc4cccc(OC)c4)nn32)cc1 (stereo not drawn),146%
9,COc1ccc(-c2nc3scc(CCNS(=O)(=O)c4ccccc4F)n3n2)cc1,57%
10,COCCNC(=O)CSc1nc2cc3c(cc2c(=O)n1CCCCCC(=O)NCc1ccc(OC)cc1)OCO3,63%
11,CC(C)Oc1ccccc1-c1nc(SCC(=O)c2ccc(F)cc2)n[nH]1,-5% (active)
12,Cc1nn(CCC(=O)NCc2ccc(N(C)C)cc2)c(=O)c2nn(-c3ccccc3)c(C)c12,87%
13,Cc1c(Cl)ccc2sc(N3CCN(C(=O)CS(=O)(=O)c4ccccc4)CC3)nc12,124%
14,Cc1oc(-c2ccccc2)nc1CNC(=O)NC1CCCCC1,72%
15,Cc1ccc(-c2cc3ncc(C(=O)c4cc([N+](=O)[O-])ccc4O)cn3n2)cc1,15% (active)
16,Cc1cccc(NC(=O)c2cc3c([nH]c2=O)CC(c2ccccc2)CC3=O)c1 (stereo not drawn),-3% (active)
17,O=C(CSc1nc2c(c(=O)[nH]1)CCC2)Nc1cc(C(F)(F)F)ccc1Cl,85%
18,Fc1ccc(NCc2nc3ccccc3n2CCOc2ccccc2Cl)cc1,95%
